Screening data (PubChem)
Shown are actives, neighbours in structure and some others; about 4.6% of the full set was active somewhere.
TRHR ag: TRH receptor (human) agonism; P34981; TRHR cells, calcium flux fluo-8, FDSS agonist mode; activation, % at 2 µM; hit rate 0.18% among 360,000; AID 493084; note: 0% is about no effect
Target sequence (P34981 whole entry, looked up): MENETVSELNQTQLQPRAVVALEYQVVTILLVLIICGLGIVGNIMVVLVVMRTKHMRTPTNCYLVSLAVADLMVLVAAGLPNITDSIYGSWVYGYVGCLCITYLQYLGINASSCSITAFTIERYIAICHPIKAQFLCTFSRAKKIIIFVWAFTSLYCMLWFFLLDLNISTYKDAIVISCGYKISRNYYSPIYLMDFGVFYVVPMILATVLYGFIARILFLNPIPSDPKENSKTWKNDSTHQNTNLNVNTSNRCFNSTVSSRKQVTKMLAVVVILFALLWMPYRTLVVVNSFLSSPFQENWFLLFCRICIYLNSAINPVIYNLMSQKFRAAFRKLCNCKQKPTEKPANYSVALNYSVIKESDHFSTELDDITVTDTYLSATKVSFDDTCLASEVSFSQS
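TRHR-expressing cells loaded with fluo-8 calcium dye; 23 nL library compound pin-transferred, kinetic FDSS fluorescence (Ex 480/Em 530) recorded about 180 s for agonist-induced calcium release, before a 10 nM TRH EC20 addition for potentiator mode.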
D1 antag: antagonists of human D1 dopamine receptor; activity change, negative = inhibition, % at 10 µM; HEK293 TREx D1 cells, calcium flux, dopamine EC80; hits give low values; hit rate 3.2% among 360,000; AID 504652; in the data active = activity change below about -30%; note: % is set by controls: 0 for no effect and ±100 for the full control effect
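Tetracycline-induced HEK293 Trex D1 cells, force-coupled to calcium, dye-loaded; compounds added and read 180 s, then EC80 dopamine added and calcium flux tracked kinetically another 180 s.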
D1 PAM: potentiators of human D1 dopamine receptor; HEK293 TREx D1 cells, calcium flux, dopamine EC20 potentiation; potentiation, % at 10 µM; hit rate 0.036% among 360,000; AID 504651; in the data active = potentiation above about 30%; note: 0% is about no effect
Epigenetic reg: epigenetic control regulation, reporter derepression | murine LDR cells, GFP reporter derepression, 30 h | Potency, µM (titrated, usually from 53.9 µM), inactives show at the top dose GFP activation, most hits filed as activators | hit rate 0.2% among 280,000 | AID 1865; active = well fitted activation curve with a large enough effect; inconclusive = small, poorly fitted or top-dose-only effect; note: potency is the fitted concentration of half-maximal effect; % of control where 0% means no effect; nearly all actives have a fitted effect of over 60% in size
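In this reporter-derepression format, murine cells bearing a silenced integrated CMV-GFP locus incubate with test compound (30 h, 37 C), then are washed and imaged; fluorescent objects of 20–120 um count as induced cells.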
TRHR PAM: TRH receptor (human) allosteric enhancement; P34981; TRHR cells, fluo-8 calcium fluorescence, EC20 TRH enhancement; enhancement, % at 2 µM; hit rate 0.66% among 360,000; in the data active = enhancement above about 30%; note: 0% is about no effect
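Enhancer read-out: after compound pinning and an initial kinetic agonist-mode read, an EC20 of TRH (10 nM final) was injected and fluo-8 calcium signal (Ex 480/Em 530) followed at 1 s/cycle for 100 cycles in TRHR-expressing cells.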
D1 ag: agonists of human D1 dopamine receptor | P21728 | hit rate 1% among 360,000 | HEK293 T-REx D1 cells, calcium flux, agonist mode | AID 504660 | activation, % at 2 µM; note: 0% is about no effect
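Tetracycline-induced HEK293 TREx D1 cells, force-coupled to calcium signalling, were dye-loaded with a no-wash calcium kit. Compound was pin-added after a 10 s baseline. Fluorescence was read kinetically at 1 cycle/s for 180 s, with calcium rises flagged as agonism.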
Starred values were filed as active, the others as inactive; u = inconclusive; x = not tested or not shown; [ ] = dose if it differs, or a comment. Cut-off read from the data, not from the text of the source, unless noted: active = activation above about 30%; inactive = the rest.

SMILES | TRHR ag | D1 antag | D1 PAM | Epigenetic reg | TRHR PAM | D1 ag
CCOC(=O)c1ccc(Nc2nc3ccccc3nc2NS(=O)(=O)c2ccc(Cl)cc2)cc1 | -0.4 | -40.4* | -2.0 | -0.8% | -6.1 | 15.1
COc1cccc(N(CC(=O)Nc2cccc(C(C)=O)c2)S(C)(=O)=O)c1 | 0.3 | -6.0 | -4.4 | 6.3% | 1.3 | 5.3
COc1ccc(NC(=O)c2cc3nc(-c4ccc(Cl)c(Cl)c4)cc(C(F)(F)F)n3n2)c(OC)c1 | -0.4 | -66.1* | 0.1 | -0.8% | 7.1 | -1.5
COc1ccccc1CNS(=O)(=O)c1ccc2c(c1)N(C(C)=O)CCO2 | 0.0 | -5.3 | 2.0 | x | 7.9 | -0.6
O=C(CCn1cccc1)N1CCc2ccccc21 | 0.2 | -30.9* | -6.0 | -1.0% | 0.7 | -1.5
Cc1ccc(-c2cc(C(=O)N3CCCCCC3)no2)cc1 | 0.0 | -0.7 | 6.9 | x | 5.0 | 5.0
CC(C)c1ccc(Nc2c(-c3ccccn3)nc3ccccn23)cc1 | -0.2 | -34.0* | 0.5 | -1.9% | -5.8 | 4.0
Cc1ccc2c(=O)cc(C(=O)Nc3ccc(S(=O)(=O)N(C)c4ccccc4)cc3)oc2c1C | -0.7 | -5.0 | -2.8 | 5.6% | 8.5 | -1.0
O=C(CN1C(=O)COc2ccc(S(=O)(=O)NC3CCCC3)cc21)NCc1ccccc1Cl | -0.1 | 14.8 | -2.5 | -0.4% | -0.9 | 0.2
CCSc1oc(-c2cccs2)nc1S(=O)(=O)c1ccc(Br)cc1 | 0.6 | -4.1 | -0.5 | -0.5% | 1.0 | 10.1
COc1ccccc1Nc1c2ccccc2nc2ccccc12 | 0.1 | -52.4* | -5.8 | x | -0.4 | 3.4
COc1ccc(C(=O)c2sc(Nc3ccccc3)nc2N)cc1 | 0.8 | 12.5 | -2.2 | -3.7% | 8.5 | 4.3
CCCCC(CC)CNC(=O)c1cccs1 (centres undefined) | 0.1 | -62.0* | -2.2 | 2.2% | 1.9 | -0.8
CCc1ccc(NS(=O)(=O)c2ccc(OC)c3ncccc23)cc1 | -0.4 | -30.6* | -0.5 | x | 2.1 | 12.0
Cc1cccc(-c2ccc3ncnc(NCc4cc(C)cs4)c3c2)c1 | 0.6 | 16.0 | -0.3 | x | -2.6 | 0.8
COCCSc1nnc(NC(=O)Cc2ccc(OC)c(OC)c2)s1 | 0.6 | 12.5 | -5.2 | -2.9% | 12.0 | 3.8
O=C(c1ccco1)N1CCN(CCOCCOc2cccc3ccccc23)CC1 | -0.2 | -52.8* | 2.1 | -0.2% | 6.6 | 0.7
O=C(CN1C(=O)/C(=C\c2cccc(Cl)c2)Sc2ccccc21)NCCCN1CCOCC1 | -0.8 | -83.6* | -17.1 | x | 1.4 | 53.2*
COc1ccc(CNc2nc(-c3ccccc3)nn2C(=O)c2ccc([N+](=O)[O-])cc2)cc1 | -1.3 | 4.7 | -1.2 | 0.0% | -1.4 | 0.0
COC(=O)CSc1nc(N)c(C#N)c(-c2ccc(O)cc2)c1C#N | -0.4 | -5.9 | -0.8 | -1.3% | -2.5 | 3.3
CCC(=O)Nc1nnc(/C=C/c2ccc(OC)cc2)s1 | 1.0 | -48.2* | -0.1 | -0.3% | 6.9 | 2.3
O=C(NNC(=O)c1cccs1)c1cccnc1 | 0.4 | -53.7* | -11.1 | x | 1.7 | -0.4
CCc1ccc(OCC2c3cc(OC)c(OC)cc3CCN2C(=O)COc2ccccc2)cc1 (centres undefined) | 0.2 | -5.8 | -1.8 | 2.5% | 4.4 | 1.1
Cc1nc(N2CCCC2)c2nnn(Cc3ccccc3Cl)c2n1 | -0.4 | 2.9 | 1.3 | 0.0% | 2.1 | 1.1
O=C(NCCc1ccccc1)c1cnc2sc(N3CCCCCC3)nn2c1=O | -0.1 | 2.8 | -5.3 | 0.8% | 1.1 | 1.0
SMILES | TRHR ag | D1 antag | D1 PAM | Epigenetic reg | TRHR PAM | D1 ag
COCCNC(=S)N(CCc1c(C)[nH]c2ccc(Cl)cc12)Cc1cccs1 | 1.0 | 12.8 | -3.9 | -1.6% | 0.3 | 1.5
CCOc1ccc(-c2cccc(NS(=O)(=O)c3ccccc3C(F)(F)F)c2)nn1 | -0.6 | -5.7 | -2.5 | -1.7% | 3.8 | 0.9
Cc1cccc(C)c1N1CCN(C(=O)Nc2ccc3c(c2)OCCO3)CC1 | 0.1 | -34.4* | -6.2 | -1.1% | -1.2 | 19.7
O=C(COc1ccc([N+](=O)[O-])cc1)Nc1cccc2cccnc12 | -0.9 | -2.1 | -4.2 | -1.0% | 2.1 | 3.3
CCC(=O)NC1(C(F)(F)F)C(=O)Nc2c1c(=O)n(C)c(=O)n2C (centres undefined) | 0.5 | -60.2* | -8.0 | -2.1% | -2.9 | 4.3
COc1ccc(S(=O)(=O)N2CCOCC2)cc1NC(=O)C1CCCN1C(=O)c1cccs1 (centres undefined) | -0.5 | -62.5* | -6.1 | x | -3.6 | 2.8
O=C(O)CC1Sc2ccccc2NC1=O (centres undefined) | 0.1 | -14.9 | 3.5 | -1.0% | 1.6 | 1.7
CCCCCCc1cc2cc(C(=O)NCc3ccccc3)c(=N)oc2cc1O | 17.8 | -19.6 | 2.7 | -1.0% | -2.3 | 3.1
COC(=O)c1ccc(COC(=O)CCc2nc(-c3ccccc3)c(-c3ccccc3)o2)cc1 | 1.2 | -15.5 | -9.6 | 5.3% | 0.0 | 30.4*
O=C(NCCCO)C(=O)NCC(c1ccc2c(c1)OCO2)N1CCOCC1 (centres undefined) | 0.3 | -7.3 | -5.2 | 0.0% | -3.5 | 1.3
Cc1noc(C)c1S(=O)(=O)Nc1cccc(CO)c1 | 0.5 | -31.4* | -5.3 | x | 0.0 | 2.7
Cc1ccc2nc3c(cc2c1)c(NC(=O)C1CCCO1)nn3CC(C)C (centres undefined) | -0.4 | x | -2.5 | -1.1% | 6.2 | 0.9
COc1ccc(CN(CC(=O)NC2CCCC2)C(=O)c2csnn2)cc1 | 0.4 | -48.7* | -12.7 | x | -8.9 | 0.8
CCOC(=O)N1CCN(C(=O)CSCc2nc(-c3ccccc3C)oc2C)CC1 | -0.6 | -33.6* | -5.5 | -2.2% | 7.5 | 9.0
C/C=C/c1ccc(OC)cc1 | x | x | x | 2.2% | x | x
O=c1c2[nH]c3ccsc3c2cnn1Cc1ccccc1F | -0.9 | 20.8 | -6.8 | x | -1.4 | 1.3
CC1=C(C(=O)OC2CCCC2)C(c2ccc(F)cc2F)CC(=O)N1 (centres undefined) | -1.3 | -32.6* | -3.0 | 3.8% | -2.2 | 18.6
CCOC(=O)C1CCN(c2nc3c(S(=O)(=O)c4ccccc4)nnn3c3ccc(Cl)cc23)CC1 | -0.2 | 20.7 | -4.7 | 1.4% | 4.4 | 2.1
COc1cc(CN2CCC(CO)(Cc3cccc(C(F)(F)F)c3)CC2)ccc1F | -1.0 | -26.1 | -6.4 | 3.7% | 0.9 | 52.0*
